Screening data from PubChem BioAssay.
ssDAF12 agonist: S. stercoralis DAF-12 activation, primary screen | HEK293 ssDAF-12/GRIP1 lit1-tk-luc reporter, luminescence; % of 3 µM dafachronic acid response | activation, % at 6.8 µM | actives 1% (n = 370,000);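 active means activation above the mean over all tested compounds plus 3 SD, cut at about 0.9% in these data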;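 further: 0% = DMSO-only wells and 100% = 3 µM delta7-dafachronic acid wells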
DAX1 inh-1: inhibitors of DAX1 repression of SF-1 activated StAR promoter. actives 1.1% (n = 370,000). inhibition, % at 6.8 µM. HEK293T StAR-luciferase reporter, SF-1/DAX-1 repression relief;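 active means inhibition above the mean over all tested compounds plus 3 SD, cut at about 3.6% in these data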;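 further: 0% = DAX-1 cells with DMSO and 100% = cells lacking DAX-1 with DMSO; higher inhibition means more luminescence from relief of DAX-1 repression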
hgDAF-12 ag: activates the H. glycines DAF-12 receptor ligand-binding domain; HEK293 GAL4-hgDAF12 UAS-luciferase reporter, agonist luminescence; normalized to butyrate control; activation, % at 6.8 µM; actives 1.8% (n = 370,000);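 active means activation above a cutoff set at the mean of all screened compounds plus 3 SD, cut at about 10% in these data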;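 further: 0% = DMSO wells and 100% = sodium butyrate wells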
DAX1 inh-2: inhibits human nuclear receptor DAX1. actives 0.99% (n = 340,000). AID 504766. inhibition, % at 6.75 µM. HEK293 Gal4-DAX1 luciferase reporter, luminescence;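 active means inhibition above the mean over all tested compounds plus 3 SD, cut at about 4.2% in these data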;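 further: 0% = DAX1-transfected cells with DMSO and 100% = empty-vector control cells with DMSO; inhibition shows as a rise in luminescence from relieved DAX1 repression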
hcDAF12 agonist: activates DAF-12 receptor from parasite H. contortus. activation, % at 6.8 µM. actives 1.4% (n = 370,000). HEK293 hcDAF-12 lit1-tk-luc reporter, luminescence; 0% DMSO, 100% Δ7-dafachronic acid. AID 652067;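 active means activation above the mean of all tested compounds plus 3 SD, cut at about 5.5% in these data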;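 further: 100% = response to 3 µM Δ7-dafachronic acid high control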
AHR act: activates the human aryl hydrocarbon receptor. P35869. AHR-responsive luciferase reporter cells, luminescence. activation, % at 5 µM. actives 2.5% (n = 320,000). AID 2796; in the data active means activation above about 47%;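 further: 0% = vehicle wells and 100% = reference agonist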
Target sequence (P35869 whole entry, looked up): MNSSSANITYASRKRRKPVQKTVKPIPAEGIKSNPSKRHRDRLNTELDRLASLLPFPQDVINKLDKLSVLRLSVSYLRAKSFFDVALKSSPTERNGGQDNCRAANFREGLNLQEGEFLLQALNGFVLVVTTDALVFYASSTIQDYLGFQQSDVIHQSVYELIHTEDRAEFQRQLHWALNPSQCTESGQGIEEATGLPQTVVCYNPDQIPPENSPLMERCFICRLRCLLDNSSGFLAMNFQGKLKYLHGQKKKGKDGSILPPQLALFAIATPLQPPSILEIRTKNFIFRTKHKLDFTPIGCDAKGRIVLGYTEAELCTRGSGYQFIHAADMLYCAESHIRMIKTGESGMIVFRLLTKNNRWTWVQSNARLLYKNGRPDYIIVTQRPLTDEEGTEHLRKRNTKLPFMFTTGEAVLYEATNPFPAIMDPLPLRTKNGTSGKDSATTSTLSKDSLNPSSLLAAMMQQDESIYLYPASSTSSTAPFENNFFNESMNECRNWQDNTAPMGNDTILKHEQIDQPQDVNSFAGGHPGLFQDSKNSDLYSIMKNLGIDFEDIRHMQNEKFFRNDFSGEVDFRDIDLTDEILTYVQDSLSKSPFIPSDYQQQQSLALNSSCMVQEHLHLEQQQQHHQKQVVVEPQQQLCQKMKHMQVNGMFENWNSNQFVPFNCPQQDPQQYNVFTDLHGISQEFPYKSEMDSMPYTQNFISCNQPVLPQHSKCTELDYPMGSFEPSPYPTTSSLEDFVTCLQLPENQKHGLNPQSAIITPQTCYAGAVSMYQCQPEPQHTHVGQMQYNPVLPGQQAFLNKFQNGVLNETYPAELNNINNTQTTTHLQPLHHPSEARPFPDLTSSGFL
* hit, by the source's call. Only some compounds are listed: those with a hit (about 5.7% of all), similar ones and a draw of the others.

`CN(C(=O)c1cccc(NC(=O)Cc2cccc(NC(=O)C3CCCN(C(=O)C4CCCC4)C3)c2)c1)C1CC1` (stereo not drawn) gave ssDAF12 agonist -1.2, DAX1 inh-1 -1.3, hgDAF-12 ag -2.4, DAX1 inh-2 0.0 and hcDAF12 agonist -1.6.
Screening CC1=CC(C)(C)N(C(=O)CN2C(=O)c3ccccc3C2=O)c2ccc(C)cc21 returned ssDAF12 agonist -1.6, DAX1 inh-1 0.0, hgDAF-12 ag -0.2, DAX1 inh-2 -0.4, hcDAF12 agonist -0.9 and AHR act -0.5.
`COc1cccc(NC(=O)c2cccc(OC)c2OC)c1` gave ssDAF12 agonist -0.1, DAX1 inh-1 1.6, hgDAF-12 ag 12.3*, DAX1 inh-2 0.9, hcDAF12 agonist 0.1 and AHR act 34.0.
Screening CS(=O)(=O)c1ccc2nc(NC(=O)Nc3ccc(Cl)c(Cl)c3)sc2c1 returned ssDAF12 agonist 1.9*, DAX1 inh-1 0.4, hgDAF-12 ag -0.8, DAX1 inh-2 -0.3, hcDAF12 agonist -2.0 and AHR act 15.3.
`CC(=O)Nc1ccc(C(=O)NNC(=O)c2ccccc2-n2cccc2)cc1` gave ssDAF12 agonist -1.4, DAX1 inh-1 0.9, hgDAF-12 ag -1.4, DAX1 inh-2 2.3, hcDAF12 agonist -0.2 and AHR act 0.0.
For Nn1c(SCC(=O)NNC(=O)c2ccccc2)nnc1-c1ccccc1F the results were ssDAF12 agonist -1.1, DAX1 inh-1 0.7, hgDAF-12 ag 5.1, DAX1 inh-2 -1.3, hcDAF12 agonist 1.0 and AHR act 2.9.
Screening CCCOc1ccc(-c2cn3ccccc3n2)cc1[N+](=O)[O-] returned ssDAF12 agonist -0.7, DAX1 inh-1 2.3, hgDAF-12 ag 11.9*, DAX1 inh-2 -0.3, hcDAF12 agonist -0.5 and AHR act -1.4.
Screening O=C(CNc1ccccc1F)Nc1cccc2ccccc12 returned ssDAF12 agonist -0.1, DAX1 inh-1 -0.9, hgDAF-12 ag 0.8, DAX1 inh-2 1.1, hcDAF12 agonist -1.1 and AHR act 4.2.
`Cc1ccc(C(=O)NNC(=O)COC(=O)COc2ccccc2C#N)cc1` gave ssDAF12 agonist -1.0, DAX1 inh-1 2.8, hgDAF-12 ag 0.3, DAX1 inh-2 0.4, hcDAF12 agonist 2.0 and AHR act 3.9.
For O=c1oc(-c2ccc(O)c(O)c2)cc2cccc(O)c12 the results were ssDAF12 agonist 2.6*, DAX1 inh-1 2.0, hgDAF-12 ag 6.5, DAX1 inh-2 3.8, hcDAF12 agonist 6.9* and AHR act 22.0.
For Cc1c(-c2nc(N)nc(Nc3ccccc3)n2)oc2ccccc12 the results were ssDAF12 agonist 0.0, DAX1 inh-1 2.0, hgDAF-12 ag 11.0*, DAX1 inh-2 2.0, hcDAF12 agonist 2.8 and AHR act -7.7.
For Cc1c(C(=O)NC2CCCc3ccccc32)oc2ccc(S(=O)(=O)N3CCOCC3)cc12 (stereo not drawn) the results were ssDAF12 agonist -1.5, DAX1 inh-1 -0.5, hgDAF-12 ag -1.4, DAX1 inh-2 5.8*, hcDAF12 agonist -1.0 and AHR act -0.1.
Screening Cc1ccc(N/C=C(\C#N)c2ccc(OCCCF)cc2)cc1 returned ssDAF12 agonist -1.2, DAX1 inh-1 0.3, hgDAF-12 ag 0.1, DAX1 inh-2 1.0, hcDAF12 agonist 0.5 and AHR act 53.5*.
COC(=O)c1ccc(OC)c(OC2CCCC2)c1 was read as ssDAF12 agonist -0.6, DAX1 inh-1 -0.3, hgDAF-12 ag 0.6, DAX1 inh-2 6.3*, hcDAF12 agonist -0.8 and AHR act 1.4.
`CC(C)c1ccc(Nc2nc(N3CCOCC3)nc(N3CCOCC3)n2)cc1` gave ssDAF12 agonist -2.0, DAX1 inh-1 0.6, hgDAF-12 ag -0.5, DAX1 inh-2 1.7 and hcDAF12 agonist -0.5.
Screening CCOc1ccc(N(CC(=O)Nc2ccc(C)cc2)S(C)(=O)=O)cc1 returned ssDAF12 agonist -0.2, DAX1 inh-1 0.8, hgDAF-12 ag 12.3*, DAX1 inh-2 1.8, hcDAF12 agonist 3.2 and AHR act 20.5.
For Cc1cc(NCc2ccccn2)n2ncc(-c3ccccc3)c2n1 the results were ssDAF12 agonist 1.3*, DAX1 inh-1 2.8, hgDAF-12 ag 12.4*, DAX1 inh-2 4.7*, hcDAF12 agonist 5.1 and AHR act 73.7*.
For Cc1ccc(C(=O)/C=C2\NCC(C)NC2=O)cc1 (stereo not drawn) the results were ssDAF12 agonist -0.3, DAX1 inh-1 2.1, hgDAF-12 ag 8.6, DAX1 inh-2 -1.4, hcDAF12 agonist 5.1 and AHR act -4.4.
